T1: UNK ZnF1-6 (called full-length) (human, UniProt Q9C0B0 30-357)
T1 sequence: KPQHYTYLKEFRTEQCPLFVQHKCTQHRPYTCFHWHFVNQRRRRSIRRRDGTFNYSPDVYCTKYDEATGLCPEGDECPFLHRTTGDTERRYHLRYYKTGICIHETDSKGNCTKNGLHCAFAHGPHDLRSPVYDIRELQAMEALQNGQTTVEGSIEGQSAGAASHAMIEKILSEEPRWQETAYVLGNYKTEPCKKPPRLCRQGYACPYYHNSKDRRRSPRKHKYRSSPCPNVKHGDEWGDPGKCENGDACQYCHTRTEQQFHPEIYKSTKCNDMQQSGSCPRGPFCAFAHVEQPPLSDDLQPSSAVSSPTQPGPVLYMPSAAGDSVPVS

B1: ENSG00000198589:be:win_9101|3pUTR|ENSG00000198589|bound_else_gene|NA|bound_elsewhere_windowed (ssRNA)
RNA: GGGAGUUCUACAGUCCGACGAUCUUCAAGCAUGUUUUAGACCUAGAAAAGUAUGGUUUGGGGGAGGCUAUUUUAUUGUGUGGUUAGCACAAGGAAUCUAAUUUAUAGCAAGUGUGAAAUAGUUACCAUUUUUUCCUGAUCUGUCAACAGAGGAUUGAGCAUCA
B2: chr1:229632307:229632408:+|CDS|ENSG00000135763|unk|FALSE|bound_elsewhere (ssRNA)
RNA: GGGAGUUCUACAGUCCGACGAUCAUUUUAUAAGAAAAAGCUUGAACUGAAGGAAGAUAUUGUUGAAAGGCUUUGGAUCUAUAUAGAUAACAUUUUACAUAGCAGAAAAUUGCAGAAUCUCCUCAAGAAUGGAAAGACCAUUAACAACAGAGGAUUGAGCAUCA
B3: chr2:1632960:1633155:-|3pUTR|ENSG00000130508|msi1|FALSE|unique (ssRNA)
RNA: GGGAGUUCUACAGUCCGACGAUCGUCCAUUUUUUAGGUAUUAGAUAUGGCAGAAAAACCAUUUCCACUAUGCAAAGUUCUUUUAGACGUCAGUGAAAAUCAACUCUCAUACCUCAUGGUCUCUCUUUAAUUGACCAAAACCUUCAACAGAGGAUUGAGCAUCA
B4: ENSG00000168936:stop:overlap|stop_codon|ENSG00000168936|stop_codon|NA|stop_codon (ssRNA)
RNA: GGGAGUUCUACAGUCCGACGAUCGUGUGGCCAGCACCAACCCUGCUGUGCAGGCCUUUGACAUCUGGAGCUGGAGGCCUGCAUAGGCUGCAUGCAGACACGUGCCAGCGUGAAGCUGGUGAAGACCUGCCAGGAGGCAGCCACCAACAGAGGAUUGAGCAUCA
B5: ENSG00000070961:be:win_4401|3pUTR|ENSG00000070961|bound_else_gene|NA|bound_elsewhere_windowed (ssRNA)
RNA: GGGAGUUCUACAGUCCGACGAUCGUUAUGACAUCUGUCCUAAUUAGUUUCUUAAAUACAUUUACUACUUAAUGGUUUUGAAGCAACUGUUUAAUUUUUAAAAUUUUUGAAAACUUGCUAAUAACCUUUUGUUCAGAAUUUAGUCAACAGAGGAUUGAGCAUCA
B6: chr20:3963869:3963970:-|CDS|ENSG00000101236|unk|FALSE|bound_elsewhere (ssRNA)
RNA: GGGAGUUCUACAGUCCGACGAUCAAUCUGCCUCUCAACAUAUAUAUUGUGGUUUUUGGUACUGCUAUAUUUGUCUUCAUCCUUAGUUUACUCUUCUGUUGCUACUUGAUUAGGUAACCAAUUUUCAUUCUAUGUUACUUCAAACAACAGAGGAUUGAGCAUCA
B7: chr17:75827259:75827360:-|3pUTR|ENSG00000092929|unk|FALSE|unique (ssRNA)
RNA: GGGAGUUCUACAGUCCGACGAUCGGACAGUUUGGCUGCUGUGUCUGCUGCGCACGCCCCCUCCCCGGACAGCACCUGCCACCUAGAAACUUUCUUAGCAAAAAAAUUAAUAAAAACAAAUCCAUUGUCCUCUUAAAAUAUGCCCAACAGAGGAUUGAGCAUCA
B8: ENSG00000107863:be:win_5701|CDS|ENSG00000107863|bound_else_gene|NA|bound_elsewhere_windowed (ssRNA)
RNA: GGGAGUUCUACAGUCCGACGAUCAGCACCUUGGCUUCAACAAACAGGCCCCUUCUUUCCAUACCACCACAGUCACCUGACCAAAUAAACGGAGAAAGCUUCCAGAACGUGAGCAAAAAUGCUAGUUCUGCAGCGAAUGCCCAACAACAGAGGAUUGAGCAUCA
B9: chr8:48920054:48920155:-|CDS|ENSG00000019549|unk|total|mutant (ssRNA)
RNA: GGGAGUUCUACAGUCCGACGAUCACCUAUUCAACUUUUUCUGGGCUGGCCAAACAUAAGCAGCUGCACUGCGAUGCCCAGUCCCGAAAAUCUUUCAGCUGUAAAUACUGUGACAAGGAAUAUGUGAGCCUGGGCGCCCUGAAGCAACAGAGGAUUGAGCAUCA
B10: chr17:77216858:77216994:+|3pUTR|ENSG00000129657|unk|FALSE|bound_elsewhere (ssRNA)
RNA: GGGAGUUCUACAGUCCGACGAUCUGUUUCUACCUUUAGUACCUUGCCACUCUUUUAAAACGCUGCUGUCAUUUCCCAUUUCUUAGUACUAAUGAUUCUUUGAUUCUCCCUCUAUUAUGUCUUAAUUCACUUUCCUUCCUAAAUCAACAGAGGAUUGAGCAUCA
B11: chr17:75827259:75827360:-|3pUTR|ENSG00000092929|unk|total|mutant (ssRNA)
RNA: B7 RNA with U83C, A84C, U95C, A96C
B12: chr1:151249111:151249212:+|3pUTR|ENSG00000143398|unk|FALSE|unique (ssRNA)
RNA: GGGAGUUCUACAGUCCGACGAUCGCAGAUUGUUGAAUUCCUGUUCUAUCCCUUCUCUAUCCCACCCUGCCUUGAUAAUAUGUUAGCCCAUACCCCAAAUAACUGUCUAUAUUAGACACCCCCAGCCAGUUUCUGGCUGCCUGUCAACAGAGGAUUGAGCAUCA
B13: ENSG00000113300:stop:overlap|stop_codon|ENSG00000113300|stop_codon|NA|stop_codon (ssRNA)
RNA: GGGAGUUCUACAGUCCGACGAUCUGGAGCUCUUACUGCCUUUCCUGCCCCAAGUCAACGGCAUCCACCUUCCUGGCAGGAGGUAGUCAAGCACCUUCAGAGGACAGCCUUGAUUCACUUGUAAACUUGUGAAAAUCUGAACAUCAACAGAGGAUUGAGCAUCA
B14: chr3:62294290:62294391:+|3pUTR|ENSG00000144724|msi1|total|mutant (ssRNA)
RNA: GGGAGUUCUACAGUCCGACGAUCAACCCGUCCUCUAAAAAUUCCCUAUUACUCCUACCGCAAUCUAAUAAAAACUACCUACACCGUUACUGUUUUCUUUCCUUCUUUGCCAAAUGUUUUAUAAUAAAUCUCUUAAUUACAUACCAACAGAGGAUUGAGCAUCA
B15: chr12:64147824:64147925:+|3pUTR|ENSG00000196935|unk|total|mutant (ssRNA)
RNA: GGGAGUUCUACAGUCCGACGAUCCAUCUCUGUGGUGUCUUUGUUCCUUUCCUUUCAUUCAUCACUACUUUCUCCUUGACAGCCCGCUUGCAUUAAAUAAUGUGAAACUUUUACCUUUAAAAUAUUUUUUUAUCUCACUUUCAUCAACAGAGGAUUGAGCAUCA
B16: chr3:62294290:62294391:+|3pUTR|ENSG00000144724|msi1|FALSE|unique (ssRNA)
RNA: B14 RNA with C27U, C28A, C57U, C58A, C83U, C84A

Residue numbers refer to the chain shown, from its start. Whole data set: some 5,800 sequences, median “enrichment r” near 0.68, cut for the highest 2% near 11. The list comes from a sample in which the highest values are over-represented; it also holds similar and randomly drawn sequences.

In this assay the target is T1, UNK ZnF1-6 (called full-length). As to the kind of experiment: nsRBNS (natural sequence RNA bind-n-seq); RBNS binding buffer (assumed for nsRBNS): 25 mM Tris pH 7.5, 150 mM KCl, 3 mM MgCl2, 0.01% Triton X-100, 500 ug/ml BSA, 20 U/ml SUPERase-In, 4 C; UNK is unkempt and MSI1 is Musashi-1; names of the RNAs are library labels; protein concentration not given here; high values mean tight binding.
In the case of B1, the binding signal came out at 2.96 enrichment R. B2 came in with a binding signal of 2.37 enrichment R. In turn, B3 registered a binding signal of 0.915 enrichment R. Regarding B4, the binding signal was 1.06 enrichment R. The result for B5 reads 5.85 enrichment R; that for B6, 2.08 enrichment R; that for B7, 25.7 enrichment R. In turn, B8 returned a binding signal of 0.589 enrichment R.

In turn, B9 returned a binding signal of 0.712 enrichment R. The molecule B10 showed a binding signal of 14 enrichment R. Molecule B11 displayed a binding signal of 0.989 enrichment R. Under B12 stands 2.26 enrichment R; under B13, 21.5 enrichment R; under B14, 3.11 enrichment R. Regarding B15, the binding signal was determined as 2.22 enrichment R. B16 gave a binding signal of 68.7 enrichment R.

These data come from article PMC12136788.
